From PubChem BioAssay AID651958 (The Scripps Research Institute Molecular Screening Center, 2012)
About 2,000 (0.54%) of roughly 370,000 compounds were called active. Shown is part of a subset that was picked to be rich in actives. Unmarked numbers belong to inactive results. Rule as the data show it: active = inhibition above about 30%; inactive = the rest.

Test system: Crimean-Congo hemorrhagic fever virus L polyprotein viral ovarian tumor (vOTU) protease domain
Test: CCHFV vOTU protease inhibitors, primary screen, biochemical, Pep-AMC substrate, fluorescence (AID 651958); also: 0% = vehicle wells with enzyme and 100% = no enzyme wells
Conditions: at 11.5 µM, hits give high values

Row | SMILES | inhibition
1 | CC(=O)N=c1ncn(CC(COC(C)=O)OC(C)=O)c2nc[nH]c12 (stereo unspecified) | 6.99%
2 | CC(C)C[C@H](NC(=O)C1CCC(CNC(=O)[C@@H]2CCCN2C(=O)OC(C)(C)C)CC1)C(=O)O (stereo partly specified) | -6.89%
3 | CCCCN=C1C([N+](=O)[O-])=CC=C2C1=NC1(CCCCC1)N2O | 9.17%
4 | CCOC(=O)N1CCC(C(N)=O)CC1 | 8.61%
5 | C=CCC[C@H](CCCCC)OC(=O)/C=C/[C@H](O)[C@@H](O)C[C@@H](O)CC=C | 18.2%
6 | O=C(COC(=O)Cc1c[nH]c2ccccc12)NCCc1ccccc1 | -6.33%
7 | COCCCN(C(=S)Nc1c(C)cc(C)cc1C)C(C)c1ccncc1 (stereo unspecified) | -6.09%
8 | CN(C)c1ccc(N/C=C/C(=O)C(F)(F)F)cc1 | 65% (active)
9 | COc1ccc(C(=O)/C=C/c2ccc(-c3ccccc3)cc2)cc1CSCC(=O)O | 29.8% (active)
10 | CCOC(=O)N1CCN(Cc2nc3cc(NC(=O)CC)ccc3n2CC)CC1 | 10.5%
11 | CC(=O)Nc1ccc(C(=O)NNC(=O)CCCCC(=O)NNC(=O)c2ccc(NC(C)=O)cc2)cc1 | 2.99%
12 | CC1CCCCC12NC(=O)N(CC(=O)OCC(=O)NCc1ccc(F)cc1)C2=O (stereo unspecified) | 34.9% (active)
13 | O=C(COc1coc(CN2CCN(c3ccccc3)CC2)cc1=O)N1CCc2ccccc21 | -8.86%
14 | COc1ccc(S(=O)(=O)NC(C)C(=O)N2CCCCCC2)cc1 (stereo unspecified) | -2.68%
15 | CC(C)Oc1ccc(CN2CCC2(C)C(=O)NCc2ccc(C(F)(F)F)cc2)cc1 (stereo unspecified) | 35.6% (active)
16 | Cc1ccc(S(=O)(=O)NC(C(=O)N2CCOCCOCCOCCOCC2)c2ccccc2)cc1 (stereo unspecified) | -5.21%
17 | CCn1nc(C)c(CN2CCN(Cc3ccc(OC)c(C)c3C)C(CCO)C2)c1C (stereo unspecified) | -10.4%
18 | CC(=O)Nc1ccc(NC(=O)CSc2nnnn2C2CCCCC2)cc1 | -5.32%
19 | COC(=O)[C@]12C[C@H](CC(=O)NCc3ccccc3)C(=O)N(CCC3=CCCCC3)C1=C[C@H](C(C)C)O[C@@H]2C1CC1 | 23.1%
20 | CC(C)CCNC(=O)Cn1c(=O)oc2cc(S(=O)(=O)N3CC(C)CC(C)C3)ccc21 (stereo unspecified) | 7.1%
21 | CN(CC(=O)NCC(c1ccccc1)N1CCCC1)S(=O)(=O)c1ccc(Cl)cc1 (stereo unspecified) | -5.38%
22 | COC(=O)[C@]1(Cc2ccccc2)N[C@H](CN(C)S(=O)(=O)c2ccc(OC(F)(F)F)cc2)[C@@H]2C(=O)N(Cc3ccccc3)C(=O)[C@@H]21 | 3.43%
23 | Oc1c(Cl)cc(Cl)c(Cl)c1Cc1c(O)c(Cl)cc(Cl)c1Cl | 39% (active)

Row | SMILES | inhibition
24 | CCn1nnnc1SCC(=O)Nc1ccc(N(C)C)cc1 | 30.6% (active)
25 | CCOC(=O)[C@]12CCC=C1N(Cc1ccco1)C(=O)[C@H](CC(=O)NCc1cccc(C(F)(F)F)c1)C2 | 15.5%
26 | COc1ccc2c(c1)[C@H]1[C@H](CO2)[C@H](c2ccccc2)[C@]2(C)C(=O)Nc3cc(F)c(F)cc3C(=O)N12 | 0.66%
27 | CNc1nccc(-c2ccc(Cl)cc2)c1C#N | -58.4%
28 | [2H]C(CCOS(N)(=O)=O)c1ccccc1 (stereo unspecified) | -9.88%
29 | Cc1ccc(NC(=O)c2nc[nH]c2C(=O)N[C@@H](CCCCNC(=O)OC(C)(C)C)C(=O)OC(C)(C)C)cc1 | 27.1%
30 | O=C(CSc1nc2[nH]ncc2c(=O)[nH]1)Nc1ccc(F)cc1 | -2.83%
31 | NC1=CC(=O)C(=O)c2cccnc21 | 104% (active)
32 | COP(=O)(OC)C(NC(=O)c1ccc(C)cc1)C(Cl)(Cl)Cl (stereo unspecified) | -12.8%
33 | Cc1ccc(-c2ccc(/C=C(\C#N)C(N)=S)o2)c([N+](=O)[O-])c1 | 16.7%
34 | CCOc1cc(NC(=O)CCl)c(OCC)cc1NC(C)=O | 11.3%
35 | O=C(N[C@@H]1C/C=C\C[C@@H](CC(=O)N(CCO)Cc2ccccc2)C(=O)N[C@H](Cc2ccccc2)COC1=O)OCC1c2ccccc2-c2ccccc21 | 0.7%
36 | O=C(NCc1ccccn1)C1CCN(S(=O)(=O)c2ccc(Br)cc2)CC1 | -7.95%
37 | Cc1ccnc(NS(=O)(=O)c2ccc(NC(=O)c3ccc(S(=O)(=O)N(C)C)cc3)cc2)n1 | -12.8%
38 | COc1ccc(NC(=O)C[C@H]2C(=O)N(CCc3ccccc3)C[C@@H]2C)cc1 | 29.5% (active)
39 | COc1cc(CCC(=O)OCC(=O)Nc2cccc(S(N)(=O)=O)c2)cc(OC)c1OC | -0.39%
40 | Cn1c(=NC(=O)c2ccc3c(c2)OCCO3)sc2cc(S(C)(=O)=O)ccc21 | -4.23%
41 | Cc1ccc(NC(=S)N2CCN(c3ncccn3)CC2)cc1C | 2.37%
42 | O=C(Oc1ccccc1C(=S)N1CCCCC1)c1cc([N+](=O)[O-])cc([N+](=O)[O-])c1 | -1.38%
43 | COc1cc(CN(C)Cc2nc3cc(C(F)(F)F)ccc3c(=O)[nH]2)ccc1OC(F)F | 14.7%
44 | Nc1ccc(N=Nc2ccccc2Cl)c(N)n1 | 30% (active)
45 | CCCCCCCNc1nc(Cl)nc(NCCO)n1 | 12.8%
46 | COC(=O)[C@@]12C[C@@H](CC(=O)NCc3cccc(C(F)(F)F)c3)C(=O)N(Cc3ccco3)C1=CCC(C)(C)C2 | 34.5% (active)
